An excerpt weighted towards active compounds, which were near 7% of everything screened.
ADAM17 inh – ADAM17 inhibition, QFRET primary screen; P78536; recombinant ADAM17, EDANS/DABCYL FRET peptide cleavage; inhibition, % at 6.95 µM; 370,000 compounds, 0.83% hits; AID 720648;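 active means inhibition above the mean of compounds lying between control limits plus 3 SD, set per campaign, cut at about 8.5% in these data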
GRIN3A LBD mod – modulators (binders) of human NR3A ligand-binding domain; NR3A LBD differential scanning fluorimetry, Tm shift; 0% = protein alone, 100% = glycine-bound protein; Tm shift relative to glycine control, % at 25 µM; 340,000 compounds, 2.5% hits; AID 1259313;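 active means melting temperature shift of at least 10% of the positive control shift, at one fixed dose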
ADAM10 inh – inhibits human ADAM10; 370,000 compounds, 0.62% hits; recombinant ADAM10, EDANS/DABCYL FRET peptide cleavage, 3 h; AID 720582; inhibition, % at 7 µM;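 active means inhibition above a per-campaign cutoff equal to the mean of compounds falling between control-based bounds plus 3 SD, cut at about 20% in these data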
rCAG binder – binds r(CAG) RNA repeats; r(CAG) RNA repeat, TO-PRO-1 dye displacement fluorescence; inhibition, % at 3 µM; 370,000 compounds, 1.3% hits; AID 651821;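 active means inhibition above the plate cutoff, the mean of all test compounds on that plate plus 3 SD, cut at about 35% in these data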;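 further: higher means more dye released from RNA so lower well fluorescence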
AHR activator – human AHR activation. P35869. 320,000 compounds, 2.5% hits. activation, % at 5 µM. AHR-responsive luciferase reporter cells, luminescence; in the data active means activation above about 47%
proKLK7 act – activates the human kallikrein-7 zymogen. purified proKLK7, EDANS-DABCYL substrate fluorescence; 100% is mature enzyme control, 0% vehicle. P49862. 370,000 compounds, 0.9% hits. AID 652039. activation, % at 7 µM;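 active means activation above the mean of all tested compounds plus 3 SD, computed per campaign excluding outliers beyond control limits, cut at about 13% in these data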
Target sequence (P49862 whole entry, looked up): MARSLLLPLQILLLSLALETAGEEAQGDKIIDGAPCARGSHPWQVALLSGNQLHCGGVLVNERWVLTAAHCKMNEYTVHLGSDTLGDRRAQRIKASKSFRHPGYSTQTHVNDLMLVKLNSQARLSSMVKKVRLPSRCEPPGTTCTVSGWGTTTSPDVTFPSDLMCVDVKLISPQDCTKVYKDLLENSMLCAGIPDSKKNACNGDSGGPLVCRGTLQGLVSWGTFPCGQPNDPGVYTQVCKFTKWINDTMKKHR
rCAG binder conf – r(CAG) RNA repeat binding, confirmation | shares compounds with rCAG binder | TO-PRO-1 dye displacement fluorescence | inhibition, % at 3 µM | 4,300 compounds, 70% hits | AID 652065;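 active means inhibition above a per-plate cutoff, the mean inhibition of sample wells plus 3 SD, cut at about 35% in these data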;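 further: loss of TO-PRO-1 fluorescence as compound displaces dye from 1x1 AA loop RNA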
dCAG dye counter – counter-screen for rCAG RNA binders: DNA CAG dye complex inhibitors; shares compounds with rCAG binder; d(CAG) DNA oligo TO-PRO-1 dye displacement, fluorescence; inhibition, % at 3 µM; 4,300 compounds, 94% hits; AID 652068;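 active means inhibition above its plate's cutoff, the mean test-well inhibition plus 3 SD, cut at about 4.8% in these data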;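 further: hits displace the dye from DNA and so lower well fluorescence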
dCAG dye DR – counter-screen for rCAG binders: inhibitors of DNA CAG TO-PRO-1 complex; shares compounds with rCAG binder; 250 compounds, 20% hits; DNA CAG/GTC duplex TO-PRO-1 dye displacement fluorescence; AID 686960; IC50, µM; in the data active means IC50 below about 10 µM
Each line names hits and unclear results; the compound was inactive in the other large screens (follow-up assays come after a bar, where shown); ! = not active in a repeat.

O=C(Nc1ccccc1C(F)(F)F)OC1CC2CC1[C@H]1CCCCN1C2 (stereo not given in full)	none (no result: GRIN3A LBD mod, AHR activator)
O=C(Nc1ccc(Nc2ccccc2)cc1)c1c(Cl)cccc1Cl	none
O=C(N/N=C/c1ccc(F)cc1)c1cc(-c2ccco2)nc2ccccc12	rCAG binder 45.0 | rCAG binder conf 47.1 | dCAG dye counter 30.3
COc1cc(/C=C2/C(=N)N3N=C(CC(=O)N4CCOCC4)SC3=NC2=O)ccc1OCc1ccc(F)cc1	rCAG binder 36.4 | rCAG binder conf 76.9 | dCAG dye counter 34.8
c1ccc(-c2nc3ccccc3[nH]2)cc1	none
c1cn2c(NC3CCCCC3)c(-c3ccc(SC4CCCCC4)cc3)nc2cn1	rCAG binder 49.7! | rCAG binder conf 36.8 | dCAG dye counter 8.3 | dCAG dye DR inactive
COC(=O)[C@@]1(C(C)C)N=C(c2cc(OC)c(OC)c(OC)c2)[C@]2(O1)C(=O)N(Cc1cn(Cc3ccccc3)nn1)c1ccc(F)cc12	none (no result: GRIN3A LBD mod, AHR activator)
COc1ccc(C2=CC3=C(Br)C(=O)C(C)(OC(=O)c4cccs4)C(=O)C3=CO2)cc1 (stereo not given)	rCAG binder 48.8 | rCAG binder conf 44.5 | dCAG dye counter 20.7
Cc1cccc(N2C(=O)C(O)=C(C(=O)c3cccs3)C2c2cccc(Oc3ccccc3)c2)n1 (stereo not given)	rCAG binder 45.4 | rCAG binder conf 40.1 | dCAG dye counter 10.3
Cc1ccc(S(=O)(=O)N2[C@@H](c3ccc(C(C)C)cc3)C(C(=O)O)=C[C@H]2C(C)(C)C)cc1	rCAG binder 69 | rCAG binder conf 59 | dCAG dye counter 23
CC(C)CNC(=O)OCc1cn(Cc2ccccc2F)nn1	none (no result: GRIN3A LBD mod, AHR activator)
CCCCCn1nnnc1C1(C)Cn2nccc2C(=O)N1Cc1ccco1 (stereo not given)	none (no result: GRIN3A LBD mod, AHR activator)
Cc1nc2ccc(S(=O)(=O)Nc3ccc(-c4nc5cccnc5s4)cc3)cc2s1	rCAG binder 53.0, AHR activator 68.6 | rCAG binder conf 41.8 | dCAG dye counter 12.4
O=C(C=Cc1ccc(O)c(O)c1)NCC(=O)NC(Cc1ccccc1)C(=O)O (stereo not given)	none (no result: GRIN3A LBD mod, AHR activator)
Cc1ccc2c(nc3s/c(=C\c4ccc(-c5ccccc5C(=O)O)o4)c(=O)n32)c1C	rCAG binder 53.5 | rCAG binder conf 89.4 | dCAG dye counter 75.5
COc1cc(/C=C2\SC(=S)N(C(C(=O)O)c3ccccc3)C2=O)ccc1O (stereo not given)	rCAG binder 43 | rCAG binder conf inactive | dCAG dye counter 8.5
Cc1nn(-c2ccccc2)c2sc(C(=O)NCCc3ccc(Cl)cc3)cc12	none (no result: GRIN3A LBD mod, AHR activator)
C[C@@H]1O[C@@H](n2c3ccc(Cl)cc3c3ccc4c5cc(Cl)ccc5[nH]c4c32)[C@H](O)[C@H](O)[C@H]1O	rCAG binder 61.7 (no result: GRIN3A LBD mod, AHR activator) | rCAG binder conf 60.1 | dCAG dye counter 42.0
CCOc1cc(/C=C2\C(=N)N3N=C(S(=O)(=O)CC)SC3=NC2=O)ccc1OC(=O)c1ccco1	rCAG binder 42 | rCAG binder conf 84 | dCAG dye counter 51
O=S(=O)(Nc1ccc(-c2nc3cccnc3s2)cc1)c1ccc(Cl)s1	rCAG binder 65.6, AHR activator 68.5 | rCAG binder conf 71.3 | dCAG dye counter 32.4 | dCAG dye DR inactive
COc1cccc(CN(C)C(=O)[C@H]2O[C@@H](n3cnc4c(=O)[nH]c(N)nc43)[C@H](O)[C@@H]2O)c1	none (no result: GRIN3A LBD mod, AHR activator)
C=CCN(C)CC#Cc1ccc(OC)cc1	none (no result: GRIN3A LBD mod, AHR activator)
CC(C)CN1C(=S)SC(C)(C)C1n1oc(=O)n(-c2ccccc2)c1=O (stereo not given)	none
O=C(O)c1ccc(N/N=C/c2ccc(-c3ccccc3)cc2)cc1	rCAG binder 61.8 (no result: AHR activator) | rCAG binder conf 71.9 | dCAG dye counter 25.4
Cc1ccc(NC(=S)N(Cc2ccc(Cl)cc2)Cc2ccc(C(=O)O)cc2)cc1Cl	rCAG binder 76 | rCAG binder conf 69 | dCAG dye counter 28 | dCAG dye DR inactive
CCC(C(=O)Nc1c(C)cccc1C)n1c(-c2ccc(=O)[nH]c2)nc2ccccc21 (stereo not given)	none (no result: GRIN3A LBD mod, AHR activator)
CCNc1ccc(Br)cc(C(=O)/C=C/c2ccccc2Cl)c1=O	rCAG binder 46 | rCAG binder conf inactive | dCAG dye counter 15
Cc1cc(C)nc(OC(C(=O)O)C(OCCc2ccccc2)(c2ccc(F)cc2)c2ccc(F)cc2)n1 (stereo not given)	rCAG binder 36 | rCAG binder conf 49 | dCAG dye counter 11
O=C(O)c1ccccc1C(=O)N1N=C2/C(=C/c3cccc([N+](=O)[O-])c3)CCCC2C1c1cccc([N+](=O)[O-])c1 (stereo not given)	rCAG binder 52 | rCAG binder conf 73 | dCAG dye counter 30
O=C(O)c1[nH]c2ccccc2c1C(c1c(F)cccc1Cl)c1c(C(=O)O)[nH]c2ccccc12	rCAG binder 57.4 | rCAG binder conf inactive | dCAG dye counter 8.0
COc1cc([N+](=O)[O-])ccc1-c1ccc(C(=O)Nc2ccc(NC(C)=O)cc2)o1	none
Cc1cc(Br)ccc1NC(=O)CNC(=O)c1ccc(-n2cncn2)c([N+](=O)[O-])c1	none
CN(CCCOC(=O)c1cc2ccccc2o1)C1CN(Cc2cn(Cc3ccccc3C(F)(F)F)nn2)S(=O)(=O)C1 (stereo not given)	none (no result: GRIN3A LBD mod, AHR activator)
O=C(O)c1cc(-c2c[nH]c3ccccc23)nc2cc3ccccc3cc12	rCAG binder 54.4 (no result: GRIN3A LBD mod) | rCAG binder conf 35.1 | dCAG dye counter 12.5
O=C(NCC1CCCO1)c1sc(=S)n2c1[nH]c(=O)c1ccc(C(=O)N3CCCCC3)cc12 (stereo not given)	rCAG binder 81.3 | rCAG binder conf 84.1 | dCAG dye counter 39.5
COc1ccc2c(c(-c3ccccc3)cn2C)c1-c1ccccc1	none (no result: GRIN3A LBD mod, AHR activator)
O=C(C(=O)N1CCN(C(=O)c2ccccc2C(F)(F)F)CC1)c1cccc(C(F)(F)F)c1	none (no result: GRIN3A LBD mod, AHR activator)
O=C(NN1C(=O)/C(=C/C=C/c2ccco2)SC1=S)c1ccccc1O	rCAG binder 94 | rCAG binder conf 93 | dCAG dye counter 77
COc1nccnc1NS(=O)(=O)c1ccc(N=Cc2c(C)[nH]n(-c3ccc(Cl)cc3)c2=O)cc1	none (no result: GRIN3A LBD mod)
O=C(O)c1ccccc1NC(c1ccccc1)c1ccc(Cl)cc1 (stereo not given)	rCAG binder 58 | rCAG binder conf 54 | dCAG dye counter 11 | dCAG dye DR inactive
CN1N=C2c3ccccc3CCC2C1c1ccc(C(F)(F)F)cc1 (stereo not given)	none (no result: ADAM17 inh, ADAM10 inh, rCAG binder, proKLK7 act)
COc1ccc(N2CC(O)=C(c3nc4ccccc4s3)C2=N)cc1	none
O=S1(=O)c2ccc(Br)cc2OCCC2CCCCN21 (stereo not given)	none (no result: GRIN3A LBD mod, AHR activator)
CC1(c2nnnn2-c2ccc3c(c2)OCCO3)CCC(=O)N1CCCn1ccnc1 (stereo not given)	none (no result: GRIN3A LBD mod, AHR activator)
O=C(Nc1cc(Cl)ccc1Cl)c1ccco1	none
O=C1CC(N2CCCC2)=NC(=O)N1c1ccc(Br)cc1	none (no result: GRIN3A LBD mod, AHR activator)

Bioassay records as filed in PubChem BioAssay.
